Here are results for 50 molecules from PubChem BioAssay.

The target of assay [1] is Nuclear receptor coactivator 1 (Homo sapiens) (UniProt Q15788). Briefly: NCOA1 GAL4-fusion reporter inhibition – cell-based, luminescence, quadruplicate, confirmation (AID 588820).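 Further: 0% = DMSO wells and 100% = gossypol 36 µM treated wells.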 The note with it: HEK293 GAL4-SRC1 luciferase reporter, at 3.6 µM, active compounds read high.
Assay [2] can be described thus: repression of VP16-driven luciferase reporter – cell-based, luminescence, high throughput, counter-screen for SRC1 inhibitor project (AID 588824; in the data active means inhibition above about 25%). The note with it: cell-based VP16 transactivation luciferase luminescence; at 3.6 µM; active compounds read high. In general terms: Reporter assays use an easily measured gene product as a stand-in for the process of interest.

Unmarked numbers belong to inactive results. Active and inactive are the calls of the source.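 How the source made its calls, unless noted: active means mean inhibition above 46.68%, the untreated control wells mean plus 3 SD; inactive means the rest.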

Nuclear receptor coactivator 1 (Homo sapiens), sequence (Q15788 whole entry, looked up, the tested form may be a part): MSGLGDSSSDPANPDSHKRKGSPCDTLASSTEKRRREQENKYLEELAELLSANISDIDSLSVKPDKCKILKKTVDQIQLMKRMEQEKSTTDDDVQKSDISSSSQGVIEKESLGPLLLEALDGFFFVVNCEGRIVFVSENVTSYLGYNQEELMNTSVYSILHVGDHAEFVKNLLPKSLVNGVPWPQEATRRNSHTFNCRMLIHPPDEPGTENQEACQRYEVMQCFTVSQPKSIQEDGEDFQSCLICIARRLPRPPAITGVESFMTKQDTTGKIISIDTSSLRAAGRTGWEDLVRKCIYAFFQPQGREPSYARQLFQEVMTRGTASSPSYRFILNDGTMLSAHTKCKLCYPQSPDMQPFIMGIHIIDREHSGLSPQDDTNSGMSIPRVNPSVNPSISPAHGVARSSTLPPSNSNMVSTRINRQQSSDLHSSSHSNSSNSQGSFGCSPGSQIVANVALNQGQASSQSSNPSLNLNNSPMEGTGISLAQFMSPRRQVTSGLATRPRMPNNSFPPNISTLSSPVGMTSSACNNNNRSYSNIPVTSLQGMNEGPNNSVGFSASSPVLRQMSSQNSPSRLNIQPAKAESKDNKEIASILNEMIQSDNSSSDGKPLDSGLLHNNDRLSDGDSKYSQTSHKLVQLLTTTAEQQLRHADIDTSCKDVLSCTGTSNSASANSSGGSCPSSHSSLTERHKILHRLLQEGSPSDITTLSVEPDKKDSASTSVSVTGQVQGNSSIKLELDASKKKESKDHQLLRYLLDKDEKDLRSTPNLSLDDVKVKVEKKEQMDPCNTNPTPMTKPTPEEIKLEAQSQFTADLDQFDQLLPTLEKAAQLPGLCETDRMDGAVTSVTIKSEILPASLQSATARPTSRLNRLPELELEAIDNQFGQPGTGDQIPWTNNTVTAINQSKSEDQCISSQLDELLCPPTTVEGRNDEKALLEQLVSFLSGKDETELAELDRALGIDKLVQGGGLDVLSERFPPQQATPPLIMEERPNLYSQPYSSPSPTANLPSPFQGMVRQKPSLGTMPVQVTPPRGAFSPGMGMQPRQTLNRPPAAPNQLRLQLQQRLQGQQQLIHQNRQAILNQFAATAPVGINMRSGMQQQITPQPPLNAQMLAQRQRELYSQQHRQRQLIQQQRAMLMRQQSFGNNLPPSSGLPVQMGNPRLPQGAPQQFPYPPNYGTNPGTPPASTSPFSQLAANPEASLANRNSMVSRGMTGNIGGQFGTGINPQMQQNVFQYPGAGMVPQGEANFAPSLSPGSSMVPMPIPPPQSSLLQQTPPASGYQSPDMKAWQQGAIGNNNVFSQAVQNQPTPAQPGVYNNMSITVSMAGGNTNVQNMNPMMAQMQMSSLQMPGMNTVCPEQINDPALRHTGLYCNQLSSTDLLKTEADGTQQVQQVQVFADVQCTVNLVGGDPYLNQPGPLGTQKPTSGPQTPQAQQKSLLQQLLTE

The inhibition is the drop in the measured response relative to a control, in per cent. For the molecule `Cn1c(N)c(C(=O)CSc2nn(-c3ccccc3)c(=S)s2)c(=O)n(C)c1=O`, the results for the inhibition in assay [1] and in assay [2] were 8.31% and 17.7%, respectively.

For the molecule `COc1ccc(OCC(=O)Nc2ccc3c(c2)n(C)c(=O)n3C)cc1`, the inhibition in assay [1] was -14.2%; in assay [2], -5.89%.

As for `CN1c2ccccc2C2(C)CCCC3=Cc4cccc([N+](=O)[O-])c4OC312` (stereo not given), the inhibition in assay [1] is -8.43%; in assay [2] it was 11.1%.

As for `C=C(C)c1cccc(C(C)(C)NC(=O)N(Cc2ccccc2)Cc2ccco2)c1`, the inhibition in assay [1] is -2.08%; in assay [2] it was -0.46%.

With `CSC1=NCCCN1C(=O)c1c(-c2ccccc2Cl)noc1C`, the figures for the inhibition in assay [1] and in assay [2] were 0.66% and -14.8%, respectively.

Take `Cc1cccc(NC(=O)C2CCN(S(=O)(=O)c3ccc4c(c3)OCCCO4)CC2)n1`: the figures for the inhibition in assay [1] and in assay [2] were -23.6% and 17.2%, respectively.

Regarding `COc1ccc(CCN(C)C(=O)CSc2nnc(C3CC3)n2N)cc1OC`, the inhibition in assay [1] was 6.18%; in assay [2], 12.5%.

For the molecule `CC[n+]1c(/C=C/Nc2ccccc2)oc2ccccc21`, the values for the inhibition in assay [1] and in assay [2] were 36.7% and 28.5% (active), respectively.

Regarding `CC1(C)CC(=O)c2sc(N)nc2C1`, the inhibition in assay [1] was -9.15%; in assay [2], 0.81%.

For the molecule `c1ccc(-c2cn(-c3ccccc3)c3ncnc(N4CCCCC4)c23)cc1`, the inhibition was 1.38% in assay [1] and 9.49% in assay [2].

As to `CCOC(=O)C1=C(COC(=O)/C=C/c2ccc(OC)c(OC)c2)NC(=O)NC1C` (stereo not given), the results for the inhibition in assay [1] and in assay [2] were -16.4% and -2.04%, respectively.

On to `Cc1nc(N)c(C#N)c(-c2cccnc2)c1C`, for which the inhibition in assay [1] is 46.4%; in assay [2] it was 26.5% (active).

Consider `COc1ccc(O)c(C2(O)C(=O)c3ccccc3C2=O)c1`, for which the results for the inhibition in assay [1] and in assay [2] were -5.99% and 3.91%, respectively.

Regarding `Cc1ccc(S(=O)(=O)N2[C@@H](c3cccc(Cl)c3)C(C(=O)OC(C)(C)C)=CC[C@H]2c2ccc(C(C)C)cc2)cc1`, the inhibition in assay [1] is 0.74%; in assay [2], 11.2%.

On to `CCOC(=O)N1CCN(C2=Nc3cccc4cccc2c34)CC1`, for which the figures for the inhibition in assay [1] and in assay [2] were -13.8% and -0.04%, respectively.

As to `O=C(N[C@H]1c2ccccc2C[C@H]1O)[C@H]1O[C@@H](n2ccc(=O)[nH]c2=O)[C@H](O)[C@@H]1O`, the inhibition in assay [1] is -26.1%; in assay [2], -8.81%.

In the case of `O=c1c2ccccc2oc2ccc(C#CC3(O)CCCCC3)cc12`, the inhibition in assay [1] was -38.7%; in assay [2], -23.9%.

As for `CC(=O)c1c(C)n(-c2ccc(C)cc2)c2ccc(O)cc12`, the results for the inhibition in assay [1] and in assay [2] were 35% and 19.8%, respectively.

On to `COc1cccc(C=NNC(=O)c2ccncc2)c1O`, for which the results for the inhibition in assay [1] and in assay [2] were 7.89% and 10.7%, respectively.

For the molecule `Cc1cccc(Oc2ncnc(N)c2[N+](=O)[O-])c1C`, the inhibition is -14.1% in assay [1] and 5.89% in assay [2].

As to `N=c1c(C(=O)NCCc2ccccc2)cc2c(=O)n3ccccc3nc2n1CCCN1CCOCC1`, the inhibition in assay [1] is 6.5%; in assay [2], 18.9%.

For the molecule `COC(=O)c1ccsc1NC(=O)CN1CCN(c2ncccn2)CC1`, the inhibition in assay [1] is -31.8%; in assay [2], -17.6%.

Regarding `O=C(CCCCC(=O)NN=Cc1ccccc1O)NN=Cc1ccccc1O`, the inhibition in assay [1] is 37.3%; in assay [2] it was 39% (active).

As to `Cc1cc(C)nc(/N=C(\N)Nc2ccc(C(C)C)cc2)n1`, the inhibition in assay [1] is 3.7%; in assay [2], 9.11%.

Consider `CC1Sc2ccc(C(=O)Nc3ccc(S(=O)(=O)N(C)C)cc3)cc2NC1=O` (stereo not given), for which the inhibition in assay [1] is 9.77%; in assay [2], 6.36%.

For the molecule `Cc1cccc(NC(=O)CSCC(=O)N2CCCc3ccccc32)c1`, the inhibition is -14.1% in assay [1] and -4.48% in assay [2].

For `Cc1c(C(=O)NN)nn(-c2ccc(Cl)cc2)c(=O)c1C#N`, the inhibition was -10.1% in assay [1] and 5.25% in assay [2].

Regarding `COC(=O)C(C)Sc1nc(NCc2ccccc2)nc(N(C)C)n1` (stereo not given), the values for the inhibition in assay [1] and in assay [2] were -11.2% and -11.6%, respectively.

`COc1cc2c(cc1OC)C(NC(=O)C(F)(F)F)CNC2=O` (stereo not given): the inhibition in assay [1] was 45.5%; in assay [2], 22.3%.

As for `Cc1oc(-c2ccc(Cl)cc2)nc1CS(=O)CC(=O)NCCCN1CCN(Cc2ccccc2)CC1` (stereo not given), the inhibition is -11% in assay [1] and 27.4% (active) in assay [2].

As for `Cc1ccccc1NC(=S)NNC(=O)c1csc2c1CCC(C)C2` (stereo not given), the inhibition is -45.9% in assay [1] and -23% in assay [2].

Take `CCN1CCS/C1=C/C=C/C1=[N+](CC)CCS1`: the inhibition in assay [1] was -22.7%; in assay [2], 47% (active).

On to `COc1ccc(NC(=O)CCn2c(=S)[nH]c3ccccc3c2=O)cc1`, for which the inhibition was 2.22% in assay [1] and 0.97% in assay [2].

As for `CCCCN(C(=O)/C=C/c1ccccc1)C1CCS(=O)(=O)C1` (stereo not given), the values for the inhibition in assay [1] and in assay [2] were -6.12% and -4.11%, respectively.

Take `COc1ccc(Nc2cc(C)nc(NCc3ccccc3)n2)cc1`: the inhibition is 12.3% in assay [1] and 23.2% in assay [2].

Take `CCOC(=O)C1(Cc2cccc(Cl)c2)CCCN(C(=O)c2ccoc2C)C1` (stereo not given): the inhibition was -4.52% in assay [1] and -3.85% in assay [2].

For the molecule `COc1ccc(Cl)cc1NC(=O)Nc1ccccc1C(N)=O`, the inhibition in assay [1] was 9.1%; in assay [2], 17.7%.

For `CN1C(=O)C(O)(C2CCCCCC2=O)c2ccccc21` (stereo not given), the values for the inhibition in assay [1] and in assay [2] were -7.54% and -0.98%, respectively.

`COc1ccc(-c2[nH]ncc2CN2CCC(O)(c3ccc(Cl)cc3)CC2)cc1`: the inhibition in assay [1] is 13.2%; in assay [2], 10.8%.

For the molecule `Cn1cc(S(=O)(=O)Nc2ccc(OC(F)(F)F)cc2)c(=O)n(C)c1=O`, the inhibition in assay [1] is 6.39%; in assay [2], -5.51%.

On to `CC1CN(c2nc3ccccc3nc2SCC(=O)Nc2cccc(C(F)(F)F)c2)CC(C)O1` (stereo not given), for which the results for the inhibition in assay [1] and in assay [2] were -15.1% and 5.85%, respectively.

For the molecule `CN(CC(=O)NNC(=O)Cc1ccccc1F)S(=O)(=O)c1ccc(Cl)cc1`, the inhibition in assay [1] was -12.3%; in assay [2], 4.4%.

Turning to `Cc1nc(N=C(N)N)nc2ccccc12`, the inhibition in assay [1] was 2.65%; in assay [2], -11.1%.

Consider `C=CCc1ccccc1OCC(=O)N/N=C/c1ccc(OC(C)=O)cc1OC(C)=O`, for which the inhibition was 16.6% in assay [1] and -4.05% in assay [2].

In the case of `Cc1cnccc1NC(=O)c1cccs1`, the figures for the inhibition in assay [1] and in assay [2] were -0.39% and 0.67%, respectively.

Take `CCC(NC(=O)NC1CCCCC1)c1ccccc1` (stereo not given): the inhibition in assay [1] was -16%; in assay [2], -3.88%.

Consider `CC(C)C[C@H]1CNC(=S)N1C[C@H]1CCCN1C[C@H](CC(C)C)N1C[C@H](CC(C)C)N(CCc2ccccc2)C1=S`, for which the inhibition in assay [1] is -1.01%; in assay [2], 1.5%.

As for `CCOc1ccc(-c2[nH]ncc2-c2ccc(Cl)cc2)c(O)c1`, the inhibition in assay [1] is -8.3%; in assay [2], 3.27%.

`CCN1/C(=C2\C(=O)N(C)C(=S)N2c2ccccc2)C=Cc2ccccc21`: the inhibition is -4.3% in assay [1] and 2.2% in assay [2].

Take `Cc1sc2ncnc(N3CCC(C(=O)N(C)CC(=O)Nc4ccccc4Br)CC3)c2c1C`: the inhibition in assay [1] is 5.26%; in assay [2] it was 13.3%.
